Laboratory results reported in PubChem BioAssay (NCATS).
Results filed as inconclusive are left out. Activity calls are given as the source filed them. Calls follow the shape of the dose curve; as a rule, active = well fitted inhibition curve with a large enough effect; inconclusive = small, poorly fitted or top-dose-only effect; inactive = flat fitted curve, though single readings scatter.

Each molecule was assayed on CRL-7250 (assay: qHTS assay to identify novel small-molecules to repurpose for Merkel cell carcinoma treatment (AID 1296009; also: nearly all actives have a fitted effect of over 60% in size)). Settings: MCC and control cell lines, CellTiter-Glo viability, 72 h; series mostly up to 92 µM; activity change, negative = cytotoxicity: at the top concentration.
In short: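 Cells were treated for 72 hr at 37 degree celsius with compounds in 8- or 11-point dose response. Viability was read by CellTiter-Glo luminescence, normalized to no-cell (cytotoxicity) and DMSO controls.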

| SMILES | outcome |
| --- | --- |
| C=C[C@]1(C)C=C2CCC3C(C)(CCC[C@@]3(C)C(=O)O)C2CC1 (stereo not given in full) | inactive |
| CC1(C)CC[C@]2(C(=O)O)CC[C@]3(C)C(=CCC4[C@@]5(C)C[C@@H](O)[C@H](O)C(C)(C)C5CC[C@]43C)C2C1 (stereo not given in full) | inactive [at 17.4 µM] |
| CC1(C)CC[C@]2(C(=O)O)CC[C@]3(C)C(=CCC4[C@@]5(C)CC[C@H](O[C@H]6O[C@H](C(=O)O)[C@@H](O)[C@H](O[C@@H]7O[C@H](CO)[C@H](O)[C@H](O)[C@H]7O)[C@H]6O)C(C)(C)C5CC[C@]43C)[C@@H]2C1 (stereo not given in full) | inactive [at 9.27 µM] |
| COc1c2c(c(C)c3c1C(=O)OC3)OC1(C)CC(O)C34OC(OC)(CC(OC(C)=O)C3(C)C1C2)OC4(C)C (stereo not given) | inactive [at 17.4 µM] |
| NC(N)=NCCC[C@H](NC(=O)c1sccc1NS(=O)(=O)c1cccc2nsnc12)C(=O)O | inactive |
| COc1cc(C2Oc3c(OC)cc(CCCO)cc3C2CO)ccc1O (stereo not given) | inactive |
| OC[C@H]1O[C@@H](O[C@H]2[C@H](OCCc3ccccc3)O[C@H](CO)[C@@H](O)[C@@H]2O)[C@H](O)[C@@H](O)[C@@H]1O | inactive [at 17.4 µM] |
| CC(=O)/C=C/C1C(C)CC(O[C@@H]2O[C@H](CO)[C@@H](O)[C@H](O)[C@H]2O)CC1(C)C (stereo not given in full) | inactive |
| COc1cnc(-n2cnc(C)n2)c2[nH]cc(C(=O)C(=O)N3CCN(C(=O)c4ccccc4)CC3)c12 | inactive |
| CC(=O)OC[C@]1(O)[C@H]2[C@H](OC(=O)CC(C)C)OC=C(CO[C@@H]3O[C@H](CO)[C@@H](O)[C@H](O)[C@H]3O)[C@H]2C[C@@H]1O | inactive [at 17.4 µM] |
| CCOc1nc2c(N)ncnc2n1CC | inactive |
| C=Cc1cc2oc(-c3ccc(O)c(F)c3)nc2cc1O | inactive |
| COc1cc(C2CC(=O)Nc3c2cc(Br)c2ccccc32)cc(OC)c1OC (stereo not given) | inactive |
| COCC(=O)N1CCc2cc(-c3csc(NC(=O)c4cc(OC)cc(OC)c4)n3)ccc21 | inactive |
| O=C(O)Cc1nn(Cc2nc3cc(C(F)(F)F)ccc3s2)c(=O)c2nccnc12 | inactive |
| CC(=O)OC[C@@]12[C@H](O)C[C@]3(C)C(=CCC4[C@@]5(C)CC[C@H](O[C@@H]6O[C@H](C(=O)O)[C@@H](O[C@@H]7O[C@H](CO)[C@@H](O)[C@H](O)[C@H]7O)[C@H](O)[C@H]6O[C@@H]6O[C@H](CO)[C@@H](O)[C@H](O)[C@H]6O)[C@](C)(CO)C5CC[C@]43C)[C@@H]1CC(C)(C)[C@@H](OC(C)=O)[C@@H]2O (stereo not given in full) | inactive [at 9.27 µM] |
| CCN[C@@H]1C[C@H](N)[C@@H](O[C@H]2OC(CN)=CC[C@H]2N)[C@H](O)[C@H]1O[C@H]1OC[C@](C)(O)[C@H](NC)[C@H]1O | inactive [at 17.4 µM] |
| COC1C2=C(COC2=O)C2(C)CCCC(C)(CO)C2C1OC(=O)c1ccccc1 (stereo not given) | inactive [at 17.4 µM] |
| CC/C=C\CC1C(=O)C=CC1(CCCCC1CCC(=O)O1)OC(C)=O (stereo not given) | inactive |
| CC1(C)C(=O)N2c3ccccc3[C@]3(CC(n4cnc5ccccc5c4=O)C(=O)O3)[C@H]2N1O (stereo not given in full) | inactive [at 17.4 µM] |

| SMILES | outcome |
| --- | --- |
| CO[C@H]1O[C@@H]2O[C@@]3(C)CCC4[C@H](C)CCC([C@H]1C)[C@]42OO3 (stereo not given in full) | inactive |
| O=C(Cc1ccc(Cl)cc1)Nc1cnccc1C(=O)O | inactive |
| CCOC(=O)COc1ccc2c(c1)C[C@@H](NC[C@H](O)c1cccc(Cl)c1)CC2 | inactive |
| COC(=O)C1=COC(OC2OC(CO)C(O)C(O)C2O)C2C(COC(=O)/C=C/c3ccc(O)c(O)c3)C(O)C(O)C12 (stereo not given) | inactive [at 17.4 µM] |
| CCOC(=O)CSc1nc2c(sc3ccccc32)c(=O)n1CCCN1CCCC1 | inactive |
| O=C(O)Cn1nnc(-c2ccc(CN(CCCCOc3ccc(CN4CCCC4)cc3)CCc3ccccc3)cc2)n1 | inactive |
| COC(=O)c1c(CC=C(C)C)c(OC2OC(CO)C(O)C(O)C2O)c2ccccc2c1OC1OC(CO)C(O)C(O)C1O (stereo not given) | inactive [at 17.4 µM] |
| CCC(CC)C(=O)Nc1sc2c(c1C#N)CCC(C(C)(C)CC)C2 (stereo not given) | inactive |
| Cc1c(N2C(=O)c3ccc(C(=O)O)cc3C2=O)c(=O)n(-c2ccccc2)n1C | inactive |
| COC(=O)[C@@]1(O)C=CC[C@@H]2[C@@]3(C)C[C@@H](c4ccoc4)OC(=O)[C@H]3CC[C@]21C | inactive |
| Cc1ccc(NC(=O)C(=O)NC2CC(C)(C)NC(C)(C)C2)cc1 | inactive |
| COc1cc(C)c(C(=O)OC2C(C)OC(OC3CCC(C)C4C3C=C(C)C3/C(C)=C\CC/C(C)=C/C5(C)C=C(C(=O)O)C(C)CC56OC(=O)/C(=C(\O)C34C)C6=O)C(O)C2O)c(OC)c1 (stereo not given) | inactive [at 9.27 µM] |
| COc1cc(NC(=O)c2cccc(-n3cc(NC(=O)Nc4cccc(C)c4)cn3)c2)cc(OC)c1OC | inactive |
| C/C=C(\C)C(=O)O[C@H]1[C@@H](O[C@]2(COC(=O)CC(C)C)O[C@H](COC(=O)C(C)C)[C@@H](OC(C)=O)[C@@H]2O)O[C@H](COC(C)=O)[C@@H](O)[C@@H]1O | inactive [at 17.4 µM] |
| CC(=O)[C@@H]1CC[C@]2(C(=O)O)CC[C@]3(C)C(CCC4[C@@]5(C)CC[C@H](O)C(C)(C)C5CC[C@]43C)C12 (stereo not given in full) | inactive [at 17.4 µM] |
| C=C(C(=O)O)[C@@H]1CC[C@@]2(C)CC[C@H](O)[C@@]2(C(C)=O)C1 | inactive |
| CC1=C2C(=O)C=C(CO)C2[C@H]2OC(=O)[C@H](C)[C@@H]2[C@@H](OC(=O)Cc2ccc(O)cc2)C1 (stereo not given in full) | inactive [at 17.4 µM] |
| COC(=O)C1=C2Nc3ccccc3C23CCN2CCCC(C(C)O)(C1)C23 (stereo not given) | inactive |
| Cc1cc(CO)c(O)c(C(=O)CC2CC(=O)NC(=O)C2)c1 | inactive |
| CC(=C\C(C)O)/C=C(\C)C(=O)CC1CC(CC(N)=O)CC(=O)O1 (stereo not given) | inactive |
